# Compound activity as filed in PubChem.
# ABHD5-PLIN5 inh = blocks binding of human ABHD5 to perilipin-5; inhibition, % at 4 µM; actives 0.78% (n = 360,000); Split G. princeps luciferase complementation, luminescence, 4 h;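 active = inhibition above the mean inhibition across every tested compound plus 3 SD, cut at about 22% in these data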;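 note: 0% = DMSO only wells and the 100% control is not disclosed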
# PAX8 reporter = lowers PAX8-driven luciferase in RMG-I cells; RMG-I TPO-luciferase reporter, SteadyGlo, 24 h; inhibition, % at 12.6 µM; actives 1.2% (n = 360,000); AID 652154;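 active = mean replicate inhibition at least 60% with every replicate also reaching 60%; inconclusive = only one of the two criteria is met; inactive = mean below 60% and not all replicates reaching 60%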;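 note: luciferase light reporting Pax8 driven TPO promoter activity; plate controls were median of neutral control wells for no effect and mitoxantrone controls for full effect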
# Peg3 promoter = inhibitors of Peg3 promoter | AID 588405 | inhibition, % at 20 µM | HeLa PEG-Prom luciferase reporter, luminescence, overnight | actives 1.7% (n = 360,000);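 active = inhibition of at least 50% at 20 µM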
# Shn3 3UTR inh = Schnurri-3 reporter inhibition in Clone20 osteoblasts. actives 0.52% (n = 360,000). Clone20 osteoblast Shn3 3'UTR firefly luciferase, 24 h. inhibition, % at 12.5 µM. AID 588674;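 active = mean inhibition of at least 75% with every replicate also reaching 75%; inconclusive = mean inhibition at least 75% but some replicate below; inactive = mean inhibition below 75%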;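 note: 0% = median of neutral control wells and 100% = pilot-screen positive control compound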
# EWS-Fli block = EWS/Fli transcriptional activity inhibition; A673 NR0B1-luciferase reporter, viability-normalised; inhibition, % at 12.6 µM; actives 0.67% (n = 350,000); AID 651661;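 active = mean inhibition of at least 50% after viability correction, with every replicate also passing that limit; inconclusive = mean reaches 50% but only one of two replicates passes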;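 note: firefly luciferase signal divided by Alamar Blue viability fluorescence both relative to DMSO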
# MITF TRPM1 inh = inhibitors of MITF-driven TRPM1 promoter in melanoma cells; SK-MEL-5 TRPM1 promoter luciferase, 24 h; inhibition, % at 12.5 µM; actives 0.83% (n = 330,000); AID 488899;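 active = mean inhibition across replicates of 60% or more, whatever share of single replicates reaches that level; inconclusive = some that reach 60%, reason not given; inactive = mean inhibition across replicates below 60%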
# * marks the source's active call; other numbers are inactive results; ? = inconclusive; / = no result given. In the library only some 3% were active in any assay of this set; here they are far more common.
SMILES,ABHD5-PLIN5 inh,PAX8 reporter,Peg3 promoter,Shn3 3UTR inh,EWS-Fli block,MITF TRPM1 inh
O=C(c1ccncc1)N1CC(=O)N2[C@@H](CO)[C@@H](c3ccc(-c4ccccc4)cc3)[C@@H]2C1,/,1.3,/,/,4.7,/
Oc1ccc(CN2CCC(Cc3ccccc3)CC2)c2cccnc12,/,76.1*,/,/,43.3,/
COc1cccc(/C=C2\SC(=S)N(CCC(=O)N3CCCCC3)C2=O)c1,0.5,5.7,90.4*,-26.7,/,12.3
C[C@@H]1CN([C@H](C)CO)C(=O)c2cc(NC(=O)c3ccccc3)ccc2O[C@@H](C)CCCCO[C@@H]1CN(C)Cc1ccc(Cl)c(Cl)c1,/,51.2,/,/,2.3,/
CCOc1ccc(-c2c[n+]3c(n2-c2ccccc2)CCCCC3)cc1,-8.6,80.1*,6.6,90.5*,28.2,43.4
COc1ccc(-n2c(-c3ccccc3)c[n+]3c2CCC3)cc1,-2.8,45.2,-2.3,33.8,16.8,43.6
C[C@H](CO)N1C[C@H](C)[C@H](CN(C)S(=O)(=O)c2ccc(Cl)cc2)Oc2c(NC(=O)Nc3ccc(F)cc3)cccc2C1=O,/,91.0*,/,/,2.4,/
Cc1cc(NC(=O)c2cccc(COc3ccc(Br)cc3)c2)no1,-2.5,46.8,-146.5,5.5,86.1*,10.1
COc1ccc2c(c1OC)C(=O)N1c3ccccc3SC21 (stereo not given),1.1,/,-331.5,-48.7,/,-40.8
COc1ccc(/C=C2\SC(=Nc3ccccc3OC)NC2=O)cc1,2.5,23.6,24.1,1.2,3.7,-0.7
CC(C)CC#Cc1ccc2c(c1)O[C@@H](CN(C)Cc1ccc3c(c1)OCO3)[C@@H](C)CN([C@@H](C)CO)S2(=O)=O,/,/,/,/,58.1*,/
O=C1c2ccc(Cl)cc2S(=O)(=O)c2cccc(C(=O)N3CCC(Cc4ccccc4)CC3)c21,-1.5,-7.1,90.8*,-11.9,10.2,-0.1
N=c1c2c(ncn1CCN1CCOCC1)Oc1ccc3ccccc3c1C2c1ccccc1 (stereo not given),14.2,/,47.4,19.8,/,49.6
COc1ccc(NC(=O)CSc2nnc(Cn3cnc([N+](=O)[O-])n3)n2C)cc1,-3.2,9.1,5.9,-32.0,/,-3.0
Cc1ccc(C)c(N2CCN(S(=O)(=O)c3ccc4[nH]c(=O)ccc4c3)CC2)c1,-3.0,12.1,11.3,93.6*,13.4,/
C[C@@H]1CCCCO[C@H](CN(C)Cc2ccc3c(c2)OCO3)[C@@H](C)CN([C@H](C)CO)C(=O)c2cc(NC(=O)CCCN(C)C)ccc2O1,/,-19.6,/,/,-6.7,/
O=[N+]([O-])c1ccc(O)c(-c2cc(C(F)(F)F)nc(-c3ccccc3)n2)c1,4.7,107.1*,79.1*,90.3*,36.9,89.5*
CCOc1ccc(C(=O)c2cc([N+](=O)[O-])ccc2N2CCOCC2)cc1,-1.5,90.8*,-14.4,4.3,32.8,33.8
O=C1CCC(=O)N1CC1CC2CCC1C2 (stereo not given),6.1,-0.8,-4.0,-8.8,62.7*,-2.7
CCCOc1ccccc1/C=C1/C(=O)ON=C1C,3.1,-2.7,22.8,20.1,4.3,49.4
CC=Cc1ccc2n(c1=O)C[C@H]1[C@H](CO)[C@@H](C(=O)N[C@@H](C)c3ccccc3)[C@@H]2N1CC1CC1 (mixture of isomers),/,-4.9,/,/,2.5,/
C[C@@H]1CCCCO[C@H](CN(C)Cc2ccc(Cl)c(Cl)c2)[C@@H](C)CN([C@@H](C)CO)C(=O)c2cc(NC(=O)Cc3ccccc3)ccc2O1,/,95.6*,/,/,-2.2,/
COCC(=O)N1CCC2(CC1)CN(Cc1ccccn1)[C@H](CO)c1[nH]c3cc(OC)ccc3c12,/,/,/,/,-1.2,/
Cc1cc(=O)oc2c(C(=O)/C=C/c3ccccc3)c(O)ccc12,8.2,/,20.9,-37.7,/,26.1
C=CCN1C(=O)N/C(=C/c2ccc(N3CCOCC3)o2)C1=O,/,-7.7,/,/,30.5,/
SMILES,ABHD5-PLIN5 inh,PAX8 reporter,Peg3 promoter,Shn3 3UTR inh,EWS-Fli block,MITF TRPM1 inh
COc1ccc(-n2ncc3c(N4CCC(C)CC4)ncnc32)cc1,-2.2,-19.7,-66.0,5.3,47.8,/
CC(C)NC(=O)N(C)C[C@@H]1OCCCC[C@H](C)Oc2ccc(NC(=O)CCCN(C)C)cc2C(=O)N([C@@H](C)CO)C[C@H]1C,/,-7.6,/,/,/,/
COc1ccc(CCNC(=O)c2cc(S(=O)(=O)N3CCOCC3)cn2C)cc1OC,10.7,11.1,1.9,-5.4,-0.9,/
COCC#Cc1ccc([C@H]2[C@@H](CO)N3CCCCN(C(=O)Nc4cc(F)ccc4F)C[C@H]23)cc1,/,-17.8,/,/,14.4,/
C[C@H]1CN([C@@H](C)CO)C(=O)c2cccc(NS(C)(=O)=O)c2O[C@H]1CN(C)Cc1ccc(C(F)(F)F)cc1,/,2.9,/,/,-3.4,/
CCOc1cc(C(=O)CSc2nnc(CNc3ccc(Cl)cc3)o2)ccc1NC(=O)CC,5.4,/,66.4*,84.4*,40.4,85.4*
COc1ccc(NC(=O)Nc2ccc3c(c2)[C@H]2C[C@H](CC(=O)NCc4ccccc4F)O[C@H](CO)[C@H]2O3)cc1,/,-2.0,/,/,2.7,/
COc1cccc2sc(=NC(=O)CS(=O)(=O)c3ccc(Cl)cc3)n(C)c12,2.4,25.8,18.8,88.2*,12.8,5.4
Cc1ccc(NC(=O)c2ccc([N+](=O)[O-])o2)cc1C,2.7,21.7,96.9*,49.9,-71.4,21.9
O=C(C[C@@H]1CC[C@@H]2[C@H](COC[C@H](O)CN2S(=O)(=O)c2cccc(Cl)c2)O1)Nc1ccc(-c2ccccc2)cc1,/,93.7*,/,/,-2.5,/
C[C@@H]1CCCCO[C@H](CN(C)Cc2ccc(C(=O)O)cc2)[C@@H](C)CN([C@@H](C)CO)C(=O)c2cc(NC(=O)Nc3cccc4ccccc34)ccc2O1,/,-3.9,/,/,3.6,/
COc1cc(-c2cc3nc(NCCOc4ccccc4)ccn3n2)cc(OC)c1OC,4.4,34.2,53.2*,4.3,46.4,/
O=C(Nc1ccc(C(F)(F)F)cc1)Nc1ccc2c(c1)[C@@H]1C[C@@H](CC(=O)N3CCc4ccccc4C3)O[C@H](CO)[C@@H]1O2,/,75.9*,/,/,-0.5,/
O=C(C[C@H]1CC[C@@H](NC(=O)CN2CCOCC2)[C@@H](CO)O1)NC1CCC1,/,-2.4,/,/,-13.1,/
CCCCCCCCCCCCCC(=O)NO,5.2,5.3,-36.1,-4.0,54.6*,7.8
S=C(c1ccc2c(c1)OCO2)N1CCN(c2cccc(Cl)c2)CC1,2.0,42.2,14.4,2.1,59.7*,14.5
CCCCNC(=O)c1ccc(Cn2c(=S)[nH]c3c([nH]c4ccc(OC)cc43)c2=O)cc1,-4.8,-7.2,79.8*,42.5,9.7,-2.3
CN(C)P(=O)(Nc1cccc2ccccc12)Nc1cccc2ccccc12,-12.9,39.3,30.0,87.7*,12.6,/
